# Compound activity as filed in PubChem BioAssay.
# rat GALR2 ag = activates the rat galanin receptor 2 | cell-based GALR2 agonist screen | O08726 | hit rate 0.5% among 16,000 | activation, % at 10 µM; in the data active = activation above about 15%
# TLR4-MyD88 inh = blocks binding of human TLR4 to MyD88. O00206. Cell-based TLR4-MyD88 binding inhibition assay. inhibition, % at 10 µM. hit rate 0.06% among 16,000. AID 811; in the data active = inhibition above about 45%
# S1P1 ag = activates the human S1P1 receptor. AID 1044. activation, % at 4.5 µM. hit rate 1.5% among 16,000. P21453. S1P1 agonist cell-based reporter assay; in the data active = activation above about 80%
# OPRK1 antag MB = blocks the human kappa opioid receptor, Maybridge compounds | P41145 | OPRK1 cells, antagonist mode, fluorescence readout | inhibition, % at 9 µM | hit rate 0.4% among 16,000 | AID 652031; in the data active = inhibition above about 50%
# The depositor's hits bear a star. Compounds with a hit are over-represented: about 2.6% of the library has one in this group of screens.
SMILES,rat GALR2 ag,TLR4-MyD88 inh,S1P1 ag,OPRK1 antag MB
Brc1ccc(-n2cccc2)nc1,-9,2,86*,-7
O=C(O)Cc1csc2ccccc12,-6,-5,2,-4
C#CC(CC)(CC)N=Cc1cc(Br)ccc1OCC,-6,16,123*,-5
Nc1c(C(=O)c2ccccc2)sc2nsc(SCCN3CCCC3)c12,-12,14,72,76*
CC(C)c1ccc(NC(=O)CSc2nnnn2-c2ccc(N(C)C)cc2)cc1,-5,-4,-8,4
FC(F)(F)c1cc(-c2cccs2)nc2cc(-c3cccs3)nn12,30*,-2,-3,27
Cn1c(Sc2sccc2[N+](=O)[O-])nnc1C(F)(F)F,-9,-23,67,-17
CNC(=O)c1ccc2c(c1)CCO2,-6,-1,-17,-6
NS(=O)(=O)c1ccc(-c2ccc(/C=N/O)o2)cc1,0,-8,-23,21
O=[N+]([O-])c1cc(C(F)(F)F)cc([N+](=O)[O-])c1N1CCSCC1,-5,6,99*,-18
Nc1c(Cl)cc(C(=O)Nc2cc(Cl)c(Cl)cc2Cl)cc1Cl,17*,-6,-24,-24
COc1ccc(OCC(F)(F)F)c(C(=O)Nc2ccc(Cl)cc2)c1,-3,4,-8,-5
CCOc1ccccc1/C=N/NC(=O)N/N=C/c1ccccc1OCC,-7,4,-28,10
COc1cc(NC(=O)c2cc(OC)c(OC)c(OC)c2)c(OC)cc1Cl,-5,-4,-18,-6
FC(F)(F)c1ccc(-n2ccnc2)nc1,-3,5,-4,-7
O=[N+]([O-])c1ccc(-c2ccc(/C=N/NC(=S)NCC3CCCO3)o2)cc1 (configuration not stated),-6,50*,30,31
O=[N+]([O-])c1ccc(-c2ccc(-c3ccc([N+](=O)[O-])cc3)o2)cc1,-14,8,66,45
O=[N+]([O-])c1ccccc1SCc1csc2ccccc12,-6,-9,98*,-20
